# According to PubChem BioAssay (NCI):
# The panel holds about 83,000 compounds, 20% with a hit somewhere; the sample as a whole holds those more often.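 A percent growth of 40 corresponds to 60% growth inhibition; 0 means no net growth; -100 means all cells died. Active threshold: below 10.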 A number with no mark means an inactive call. Activity calls are given as the source filed them.
# Test system: HL-60(TB) leukemia
# Assay: NCI-60 one-dose screen, 48 h (100 = growth as untreated, 0 = no growth, -100 = all killed)
# Conditions: 10 µM unless noted
row,Compound,growth
1,COc1ccc(C(=O)c2cc(OC)c(C)c(OC)c2)cc1OC(=O)CCl,-28.5% (active)
2,COc1ccc(-c2csc(-c3cc(Cl)cc(Cl)c3Cl)n2)cc1,93.6%
3,COc1ccc(-n2c(C(O)c3ccccc3)n[nH]c2=S)cc1 (stereo not given),119%
4,O=C(O)c1cccc2oc(-c3ccccc3O)nc12,49.8%
5,Cc1nc(Cl)c2c(n1)N(C)c1ccc(Cl)cc1C(C)C2 (stereo not given),72.2%
6,N#CC1CCc2c(c(-c3ccc4nc(N)sc4c3)nc3ccc4[nH]ncc4c23)C1 (stereo not given),34.9%
7,O=C(Nc1cccc2[nH]c(C(F)(F)F)nc12)c1ccc(F)cc1,49.6%
8,O=C1/C(=C\c2cccnc2)SC(=S)N1CCc1ccc(O)cc1,18%
9,C=CCN1C(=O)/C(=C/C(=O)OC)S/C1=N\NC(=O)c1cc2ccc1/C=C\c1ccc(cc1)/C=C\2,91.8%
10,COc1cc(-c2cc(/C=C/C(=O)c3ccc4c(c3)OCO4)[nH]n2)cc(OC)c1OC,91.3%
11,Cc1c2c(cc[n+]1Cc1ccccc1)c1ccc(OCC3CCCCC3)cc1n2CC1CCCCC1,-53.4% (active)
12,c1ccc(CN=C(NCc2ccccc2)NCc2ccccc2)cc1,49.9%
13,COc1cc(C2C3=C(COC3=O)Nc3cc4c(cc32)OCO4)cc2c1OCO2 (stereo not given),-8.91% (active)
14,COc1ccc2c(c1)C(=O)c1c-2c(OCCN(C)C)nc2ccccc12,25.4%
15,ClC1c2ccccc2CCc2ccccc21,122%
16,CCN1C(=O)/C(=C/C=C/N(C)c2ccccc2)SC1=S,78.2%
17,N#CC1=C(c2ccccc2)Nc2c(c(-c3ccc(Cl)cc3)nn2-c2ccccc2)C12C(=O)Nc1ccc(Cl)cc12 (stereo not given),48.2%
18,CCOC(=O)Cn1c(=O)c2c3ccccc3n(C)c2n2nnc(-c3ccccc3)c12,68.5%
19,CCCCCCN1CCN(Cc2ccc(N(CC)CC)cc2)C(=O)C1=O,-19.1% (active)
20,CCCCCCCCN(CCCCCCCC)CCCCCCCCCN1CCCc2cc(OC)ccc21,89.6%

row,Compound,growth
1,CCCCCCCO,114%
2,COc1ccc2nc(-c3ccc(Cl)cc3)cc(-c3nnc(SCC(=O)Nc4ccc(C(C)=O)cc4)n3-c3ccccc3)c2c1,99.3%
3,C=C1C(=O)O[C@H]2[C@H]1CC/C(COC(=O)NCc1[nH]nc3ccccc13)=C\CC[C@@]1(C)O[C@@H]21,-51% (active)
4,C[Si](C)(C)Cc1ccccc1,125%
5,CCN(CC)CCNc1ccc(Cl)cc1Cl,92.9%
6,CS(=O)(=O)c1ccc(C(=O)N2N=C(c3ccccc3)CC2c2ccc3c(c2)OCO3)cc1 (stereo not given),37%
7,C=C(C)[C@@H]1CC[C@]2(C(=O)NC(COC(=O)C(Cl)Cl)(COC(=O)C(Cl)Cl)COC(=O)C(Cl)Cl)CC[C@]3(C)[C@H](CC[C@@H]4[C@@]5(C)CC[C@H](OC(C)=O)C(C)(C)[C@@H]5CC[C@]43C)[C@@H]12,16.7%
8,CN1CCN(c2ccc(Nc3ncc4[nH]c(=O)n(Cc5ccccc5N)c4n3)cc2)CC1,97.2%
9,COc1cc2nc(-c3ccc(Cl)cc3)cc(OCCCN3CCOCC3)c2cc1OC,27%
10,CN1CCN(c2ccc3cc(-c4nc5ccccc5[nH]4)c(=O)oc3c2)CC1,73%
11,COc1ccc2c(c1)nc(N)c1c3cccnc3cn21,14.9%
12,CCN(CC)c1ccc2cc(C(Nc3ccc(Cl)cc3)c3nnnn3C(C)(C)C)c(=O)oc2c1 (stereo not given),96%
13,CCCCCC(=O)Oc1ccc(/C(=C(\C)c2ccccc2)c2ccc(OCCN(CC)CC)cc2)cc1,33.9%
14,Cn1ccc(Nc2nccc(Oc3ccc(C(=O)Nc4cccc(F)c4)c(Cl)c3)n2)c1,95.4%
15,CC(c1ccccc1)N1C(=O)C(C2SC(=S)N(C(C)c3ccccc3)C2=O)SC1=S (stereo not given),78.2%
16,CN(C)c1ccc(/C=C(\C#N)c2nc3ccccc3s2)cc1,93.3%
17,CCN(CC)c1ccc2nc3c4ccccc4c(=O)cc-3n(-c3ccccc3)c2c1,-26.7% (active)
18,C=C(C)[C@@H]1CC[C@]2(C(N)=O)CC[C@]3(C)[C@H](CC[C@@H]4[C@@]5(C)C/C(=C/c6cccnc6)[C@H](O)C(C)(C)[C@@H]5CC[C@]43C)[C@@H]12,0.0883% [100 µM] (active)
19,CCOc1cc(\C=N/N=C(N)/C(N)=N\N=C/c2ccc(O)c(OCC)c2)ccc1O,121%
20,Cc1ccc(C)c2c1sc1nc3n[nH]c(N)c3c(=N)n12,112%
